Laboratory results taken from PubChem BioAssay AID1159580 (chemical genetic matrix, 2015).
Where “and” joins values, the source holds several entries; their conditions need not be identical. Identical values can stand only once. Out of some 5,500 compounds screened, about 2,000 (36%) were called active. Another 18% or so got no clear call; they are omitted. No stated cut-off is given here; in the data, active means normalized growth mostly below about 0.91 (no sharp cut-off); inconclusive means no clear call, values can overlap the other calls; inactive means mostly above about 0.92. This is one part of the list.

Assay: chemical genetic growth profiling, strain panel (AID 1159580);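 further: tested at 20 µM; growth read once vehicle control cultures reached saturation at 30 °C; 1 = growth at the plate median or of vehicle wells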
Details: S. cerevisiae deletion strains, growth OD
[1] = locus YGR078C, strain PAC10, stronger effect = lower value
[2] = locus YMR307W, strain GAS1, stronger effect = lower value
[3] = locus YNL153C, strain GIM3, stronger effect = lower value

Measured: normalized growth

N.N.N.N.N.N.N.N.N.N.N.N.N.N.O.O.[Ru+4].[Ru+5].[Ru+5]
active: locus YAL040C, strain CLN3, stronger effect = lower value 0.206 | locus YDR363W, strain ESC2, stronger effect = lower value 0.323 | locus YER002W, strain NOP16, stronger effect = lower value 0.155 | [1] 0.158 | locus YGR229C, strain SMI1, stronger effect = lower value 0.151 | locus YJR075W, strain HOC1, stronger effect = lower value 0.115 | [2] 0.218 | locus YNL128W, strain TEP1, stronger effect = lower value 0.194 | [3] 0.193 | locus YNL175C, strain NOP13, stronger effect = lower value 0.175 | locus YNL197C, strain WHI3, stronger effect = lower value 0.154 | locus YNL224C, strain SQS1, stronger effect = lower value 0.173 | locus YOR083W, strain WHI5 (second series), stronger effect = lower value 0.167
inactive: locus YMR263W, strain SAP30, stronger effect = lower value 0.993

CCN(CC)CCOC(=O)C(Cc1cccc2ccccc12)CC1CCCO1 (centres undefined)
inactive: locus YAL013W, strain DEP1, stronger effect = lower value 1.03 | locus YAL021C, strain ccr4, stronger effect = lower value 1 | locus YAL026C, strain drs2, stronger effect = lower value 1.01 | locus YAL030W, strain snc1, stronger effect = lower value 0.998 | locus YBL061C, strain skt5, stronger effect = lower value 1.01 | locus YBR009C, strain hhf1, stronger effect = lower value 1.01 | locus YBR021W, strain FUR4, stronger effect = lower value 1.02 | locus YBR023C, strain chs3, stronger effect = lower value 1.01 | locus YBR171W, strain sec66, stronger effect = lower value 1.02 | locus YBR229C, strain ROT2, stronger effect = lower value 1 | locus YBR231C, strain swc5, stronger effect = lower value 0.995 | locus YBR279W, strain paf1, stronger effect = lower value 1.01 | locus YCL011C, strain gbp2, stronger effect = lower value 1.01 | locus YCL016C, strain dcc1, stronger effect = lower value 1.01 | locus YCL029C, strain bik1, stronger effect = lower value 1.01 | locus YCL061C, strain MRC1, stronger effect = lower value 1.01 | locus YCL069W, strain vba3, stronger effect = lower value 1.01 | locus YCR088W, strain abp1, stronger effect = lower value 1 | locus YDL005C, strain med2, stronger effect = lower value 1.01 | locus YDL035C, strain GPR1, stronger effect = lower value 1.02 | locus YDL040C, strain nat1, stronger effect = lower value 1.01 | locus YDL074C, strain BRE1, stronger effect = lower value 1.02 | locus YDL101C, strain DUN1, stronger effect = lower value 1 | locus YDL134C, strain PPH21, stronger effect = lower value 1.01 | locus YDL185W, strain tfp1, stronger effect = lower value 1.01 | locus YDL192W, strain arf1, stronger effect = lower value 1.01 | locus YDR001C, strain nth1, stronger effect = lower value 1.01 | locus YDR069C, strain doa4, stronger effect = lower value 1.02 | locus YDR101C, strain arx1, stronger effect = lower value 1.02 | locus YDR137W, strain rgp1, stronger effect = lower value 1.07 | locus YDR159W, strain sac3, stronger effect = lower value 1.02 | locus YDR162C, strain NBP2, stronger effect = lower value 1.02 | locus YDR195W, strain ref2 0.996 | locus YDR297W, strain sur2, stronger effect = lower value 1.01 | locus YDR318W, strain mcm21, stronger effect = lower value 1 | locus YDR334W, strain swr1, stronger effect = lower value 1.01 | locus YDR335W, strain msn5, stronger effect = lower value 1.01 | locus YDR388W, stronger effect = lower value 1.01 | locus YDR392W, strain spt3, stronger effect = lower value 1.01 | locus YDR502C, strain sam2, stronger effect = lower value 1.01 | locus YEL003W, strain gim4, stronger effect = lower value 1.01 | locus YEL037C, strain rad23, stronger effect = lower value 1.01 | locus YEL061C, strain CIN8 (second series), stronger effect = lower value 1.01 | locus YEL061C, strain CIN8, stronger effect = lower value 1.01 | locus YER015W, strain faa2, stronger effect = lower value 1.01 | locus YER016W, strain bim1, stronger effect = lower value 1.01 | locus YER110C, stronger effect = lower value 0.99 | locus YER111C, strain swi4, stronger effect = lower value 1.01 | locus YER155C, strain BEM2 (second series), stronger effect = lower value 1.01 | locus YER155C, strain BEM2, stronger effect = lower value 1 | locus YER167W, strain BCK2, stronger effect = lower value 1.01 | locus YFR010W, strain ubp6, stronger effect = lower value 1.02 | locus YGL078C, strain dbp3, stronger effect = lower value 1.02 | locus YGL086W, strain mad1, stronger effect = lower value 1.01 | locus YGL167C, strain pmr1, stronger effect = lower value 1.01 | locus YGL173C, strain kem1, stronger effect = lower value 1.01 | locus YGL227W, strain vid30, stronger effect = lower value 1 | locus YGL240W, strain doc1, stronger effect = lower value 1.01 | locus YGL248W, strain PDE1, stronger effect = lower value 1.01 | locus YGL253W, strain hxk2, stronger effect = lower value 1.01 | [1] 1.03 | locus YGR135W, strain pre9, stronger effect = lower value 0.998 | locus YGR252W, strain gcn5, stronger effect = lower value 1.02 | locus YHR013C, strain ard1, stronger effect = lower value 1.01 | locus YHR027C, strain rpn1, stronger effect = lower value 1.01 | locus YHR030C, strain SLT2, stronger effect = lower value 1.01 and 0.997 | locus YHR079C, strain IRE1 (second series), stronger effect = lower value 1 | locus YHR079C, strain IRE1, stronger effect = lower value 0.985 | locus YHR094C, strain hxt1, stronger effect = lower value 0.997 | locus YHR129C, strain ARP1, stronger effect = lower value 1.01 | locus YHR142W, strain chs7, stronger effect = lower value 1.02 | locus YHR200W, strain rpn10, stronger effect = lower value 1.01 | locus YIL066C, strain RNR3, stronger effect = lower value 1.03 | locus YIL073C, strain SPO22, stronger effect = lower value 1.08 | locus YIL125W, strain kgd1, stronger effect = lower value 1 | locus YIR030C, strain dcg1, stronger effect = lower value 1.01 | locus YJL092W, strain hpr5, stronger effect = lower value 1.01 | locus YJL095W, strain BCK1 (second series), stronger effect = lower value 1 | locus YJL095W, strain BCK1, stronger effect = lower value 1.03 and 0.993 | locus YJL115W, strain asf1, stronger effect = lower value 1 | locus YJL129C, strain trk1, stronger effect = lower value 0.998 | locus YJL134W, strain LCB3, stronger effect = lower value 1 | locus YJL154C, strain vps35, stronger effect = lower value 1.01 | locus YJL164C, strain tpk1, stronger effect = lower value 1.01 | locus YJL166W, strain qcr8, stronger effect = lower value 1 | locus YJL168C, strain set2, stronger effect = lower value 0.998 | locus YJL187C, strain SWE1 (second series), stronger effect = lower value 1.02 | locus YJL187C, strain SWE1, stronger effect = lower value 1.01 | locus YJR043C, strain POL32, stronger effect = lower value 1.02 | locus YJR066W, strain TOR1, stronger effect = lower value 0.95 | locus YKL009W, strain mrt4, stronger effect = lower value 0.989 | locus YKL068W, stronger effect = lower value 1 | locus YKL085W, strain MDH1 (second series), stronger effect = lower value 1 | locus YKL085W, strain MDH1, stronger effect = lower value 1 | locus YKL160W, strain elf1, stronger effect = lower value 1 | locus YKR001C, strain vps1, stronger effect = lower value 1.01 | locus YKR026C, strain gcn3, stronger effect = lower value 1.01 | locus YKR091W, strain srl3, stronger effect = lower value 1 | locus YLL001W, strain dnm1, stronger effect = lower value 0.999 | locus YLL026W, stronger effect = lower value 1 | locus YLL041C, strain sdh2, stronger effect = lower value 1.01 | locus YLR027C, strain aat2, stronger effect = lower value 1.01 | locus YLR039C, strain RIC1, stronger effect = lower value 1.11 | locus YLR058C, strain SHM2, stronger effect = lower value 1.01 | locus YLR102C, strain apc9, stronger effect = lower value 0.992 | locus YLR113W, strain HOG1, stronger effect = lower value 0.986 | locus YLR221C, strain rsa3, stronger effect = lower value 1.01 | locus YLR258W, strain gsy2, stronger effect = lower value 1 | locus YLR262C, strain YPT6 (second series), stronger effect = lower value 1.03 | locus YLR262C, strain YPT6, stronger effect = lower value 1.06 | locus YLR268W, strain sec22, stronger effect = lower value 1.02 | locus YLR320W, strain mms22, stronger effect = lower value 1.03 | locus YLR330W, strain CHS5, stronger effect = lower value 1.01 | locus YLR342W, strain FKS1 (second series), stronger effect = lower value 1.02 | locus YLR342W, strain FKS1, stronger effect = lower value 1.01 | locus YLR357W, strain rsc2, stronger effect = lower value 0.998 | locus YLR370C, strain arc18, stronger effect = lower value 1.01 | locus YLR371W, strain rom2, stronger effect = lower value 1.01 | locus YLR384C, strain iki3, stronger effect = lower value 1.02 | locus YLR418C, strain cdc73, stronger effect = lower value 1.02 | locus YML016C, strain PPZ1, stronger effect = lower value 1 | locus YML032C, strain rad52, stronger effect = lower value 1.01 | locus YML120C, strain ndi1, stronger effect = lower value 1 | locus YML124C, strain tub3, stronger effect = lower value 1 | locus YMR058W, strain fet3, stronger effect = lower value 1.01 | locus YMR078C, strain ctf18, stronger effect = lower value 1.02 | locus YMR125W, strain sto1, stronger effect = lower value 1.01 | locus YMR129W, stronger effect = lower value 1.01 | locus YMR205C, strain PFK2, stronger effect = lower value 1.02 | locus YMR223W, strain ubp8, stronger effect = lower value 1.02 | locus YMR231W, strain pep5, stronger effect = lower value 1.02 | [2] 0.965 | locus YNL067W, strain RPL9B, stronger effect = lower value 1.03 | locus YNL071W, strain lat1, stronger effect = lower value 1.01 | [3] 1.03 | locus YNL183C, strain NPR1, stronger effect = lower value 0.939 | locus YNL209W, strain ssb2, stronger effect = lower value 1.02 | locus YNL233W, strain BNI4, stronger effect = lower value 1.03 | locus YNL248C, strain rpa49, stronger effect = lower value 1.01 | locus YNL250W, strain rad50, stronger effect = lower value 1.01 | locus YNL271C, strain bni1, stronger effect = lower value 0.998 | locus YNL298W, strain CLA4, stronger effect = lower value 0.998 | locus YNL307C, strain MCK1, stronger effect = lower value 1.02 | locus YNL322C, strain KRE1 (second series), stronger effect = lower value 0.996 | locus YNR049C, strain mso1, stronger effect = lower value 0.997 | locus YNR052C, strain pop2, stronger effect = lower value 0.993 | locus YOL006C, strain TOP1, stronger effect = lower value 1.14 | locus YOL012C, strain htz1 0.825 | locus YOL147C, strain pex11, stronger effect = lower value 1 | locus YOR001W, strain rrp6, stronger effect = lower value 1.01 | locus YOR061W, strain CKA2, stronger effect = lower value 1.01 | locus YOR069W, strain VPS5, stronger effect = lower value 1 | locus YOR070C, strain gyp1, stronger effect = lower value 1 | locus YOR080W, strain dia2, stronger effect = lower value 1 | locus YOR083W, strain WHI5, stronger effect = lower value 1.01 | locus YOR106W, strain vam3, stronger effect = lower value 0.998 | locus YOR136W, strain idh2, stronger effect = lower value 1.01 | locus YOR144C, strain elg1, stronger effect = lower value 1 | locus YOR184W, strain ser1, stronger effect = lower value 1.01 | locus YOR231W, strain MKK1, stronger effect = lower value 0.978 | locus YOR265W, strain rbl2, stronger effect = lower value 1 | locus YOR270C, strain vph1, stronger effect = lower value 1.03 | locus YOR290C, strain snf2, stronger effect = lower value 1 | locus YOR316C, strain cot1, stronger effect = lower value 1.01 | locus YPL051W, strain arl3, stronger effect = lower value 1 | locus YPL055C, strain LGE1, stronger effect = lower value 1.02 | locus YPL078C, strain atp4, stronger effect = lower value 1.01 | locus YPL106C, strain sse1, stronger effect = lower value 1.01 | locus YPL240C, strain hsp82, stronger effect = lower value 1 | locus YPL256C, strain CLN2, stronger effect = lower value 0.964 | locus YPR119W, strain clb2, stronger effect = lower value 0.996 | locus YPR141C, strain kar3, stronger effect = lower value 1.01 | locus YPR163C, strain tif3, stronger effect = lower value 1.01 | locus YPR167C, strain met16, stronger effect = lower value 1 | strain wtn01, stronger effect = lower value 1
